Source: the supplement of paper PMC3334620
Over roughly 33,000 sequences, “E-score (-0.5 to 0.5)” has its median near -0.016; the highest 2% begin near 0.3. This is one part of a sample in which the highest values are shown more often than they occur.

What follows are sequences tested against T1, Yer184c (UniProt P39961) (assay: PBM E-score (8-mer binding enrichment) (E-score (-0.5 to 0.5)); higher = stronger / more preferred TF binding). Conditions: protein concentration: 100 nM; construct: GST-full length.
T1 sequence: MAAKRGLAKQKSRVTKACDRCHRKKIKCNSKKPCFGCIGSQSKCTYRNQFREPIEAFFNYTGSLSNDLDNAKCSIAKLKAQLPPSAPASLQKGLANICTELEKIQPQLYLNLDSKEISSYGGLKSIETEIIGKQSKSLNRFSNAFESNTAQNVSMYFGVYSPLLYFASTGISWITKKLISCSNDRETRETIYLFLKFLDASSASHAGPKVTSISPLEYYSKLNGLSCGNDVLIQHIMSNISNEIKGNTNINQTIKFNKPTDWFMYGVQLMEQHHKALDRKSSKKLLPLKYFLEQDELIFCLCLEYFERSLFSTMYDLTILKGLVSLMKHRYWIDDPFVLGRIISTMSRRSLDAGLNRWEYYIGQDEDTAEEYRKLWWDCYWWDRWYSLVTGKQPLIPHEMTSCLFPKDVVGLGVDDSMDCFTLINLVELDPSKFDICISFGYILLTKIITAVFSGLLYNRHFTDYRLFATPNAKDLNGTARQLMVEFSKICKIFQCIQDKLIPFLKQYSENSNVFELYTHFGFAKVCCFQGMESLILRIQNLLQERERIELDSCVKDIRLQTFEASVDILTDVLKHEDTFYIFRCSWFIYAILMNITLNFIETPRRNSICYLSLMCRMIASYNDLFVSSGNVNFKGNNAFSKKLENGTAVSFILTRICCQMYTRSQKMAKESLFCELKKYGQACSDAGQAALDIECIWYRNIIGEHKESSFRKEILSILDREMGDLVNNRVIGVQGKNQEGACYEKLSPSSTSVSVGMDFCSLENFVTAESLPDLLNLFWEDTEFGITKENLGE
Method in brief: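 PURExpress in vitro transcription/translation supplied GST-tagged yeast transcription factors, either full-length or DNA-binding domain. Applied at about 100-200 nM to universal all-10-mer Agilent arrays double-stranded by primer extension, the bound protein was detected with fluorescent anti-GST. E-scores, modified Wilcoxon-Mann-Whitney statistics, were given by the Universal PBM Analysis Suite to ungapped eight-base words pooled with their reverse complements after masliner normalisation.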

| Sequence | PBM E-score |
| --- | --- |
| AAGTGATA | -0.118 |
| GCCGAAAC | 0.34 |
| ATCCGCAT | 0.111 |
| GGCATGAC | -0.199 |
| AATTCCGG | 0.387 |
| ATACGGAA | 0.412 |
| ACAGTTAT | -0.0291 |
| ATTGTTGA | 0.141 |
| GAGGCTGA | -0.172 |
| GAATCCCA | -0.0522 |
| AGGCGGTA | -0.135 |
| AATGCCGT | 0.304 |
| GGGCGGAA | 0.0682 |
| ACAGCCGC | -0.0252 |
| AAAGAGCG | 0.00323 |
| GTTCGCGA | 0.311 |
| ACCCGCGT | -0.0424 |
| AATGTTAT | 0.184 |
| AGAGGTTG | -0.19 |
| CCGGTCCC | 0.0884 |
| ACGGAATG | 0.167 |
| AGCGCCGC | 0.0842 |
| CGGGACGC | -0.0137 |

| Sequence | PBM E-score |
| --- | --- |
| AGGCTGAT | -0.161 |
| ACGAATGA | 0.189 |
| TCCCGGAA | 0.391 |
| CGGACAAA | 0.353 |
| AAACTCCG | 0.319 |
| ACTTCCGA | 0.285 |
| CAGCGTTA | -0.141 |
| GCCTGCTA | -0.0406 |
| AGAGCTTA | 0.0135 |
| AAGCCACC | -0.342 |
| ATAATTAA | 0.323 |
| CTGCCGGC | 0.369 |
| AAAACTTA | 0.245 |
| ACGGCTTC | 0.0891 |
| CTGGCTGC | -0.198 |
| AACCAAAA | 0.0925 |
| AGGAGATA | -0.134 |
| AGGAATAC | -0.0183 |
| AAGGACAA | 0.0335 |
| CTTCCGCC | 0.024 |
| CCGAACTC | 0.246 |
| ACCGGCCG | 0.413 |
| GCATTGCC | -0.0318 |

| Sequence | PBM E-score |
| --- | --- |
| CCGCCGGA | 0.316 |
| AATATATT | 0.38 |
| AGTTTCCC | -0.0163 |
| CGCCGAAC | 0.345 |
| AGTAGCAT | -0.0361 |
| CGCCCAAA | 0.0692 |
| AAGTGTCA | -0.293 |
| CTGAAATC | 0.0356 |
| CAGGCCGG | 0.108 |
| AACAATAT | 0.352 |
| ATCTCTAG | -0.118 |
| ACCGTTGG | -0.244 |
| ATATCCTA | -0.0362 |
| GGATTCGA | -0.0994 |
| AGTCCGGA | 0.429 |
| CCGTGAGG | -0.119 |
| ATAAATTG | 0.254 |
| CCACAAGA | 0.0207 |
| ACCGAGGC | -0.0788 |
| ACGCCGAG | 0.328 |
| GCAGTACA | -0.0532 |
| GTTTTACA | -0.015 |
| CATGCGCC | -0.092 |

| Sequence | PBM E-score |
| --- | --- |
| CCAGCTAA | -0.204 |
| GTTCCGTA | 0.276 |
| ACGGATGA | 0.0817 |
| AATCGGCC | 0.146 |
| GGAGGTAA | -0.0289 |
| CCGAATAA | 0.346 |
| ATGGGCAC | -0.072 |
| GATCCGCA | 0.0531 |
| ATTCCGCG | 0.242 |
| ATCAAGTC | -0.0287 |
| GACTCAAC | 0.0381 |
| GATCCGTA | 0.17 |
| AACGCAGT | -0.081 |
| CCTCTTCG | -0.00118 |
| CATCTTGC | 0.0249 |
| ACCGCCGG | 0.291 |
| CCGGACTC | 0.341 |
| GGGGTACA | -0.111 |
| CGGCGCCG | 0.443 |
| AGCCGGTC | 0.144 |
| GGACTGCC | -0.102 |
| CCGAATAC | 0.293 |
| GCCGGTGA | 0.235 |

| Sequence | PBM E-score |
| --- | --- |
| CGGGCTTC | 0.169 |
| ATCGGATA | 0.369 |
| ATCTCACA | -0.0208 |
| TATATATA | 0.424 |
| AAAGGAAA | 0.203 |
| CGTTCAGA | -0.0522 |
| CTGTGGGC | -0.192 |
| CAATCCGG | 0.316 |
| ACAAGCTG | 0.0583 |
| TCGCTAAA | 0.0346 |
| AAGGCTTC | -0.0592 |
| AGACCGAT | 0.0681 |
| CGGTACCG | 0.32 |
| CCCGCTCA | -0.141 |
| AGTTAGTG | 0.00554 |
| ATGAAACA | 0.02 |
| ACGCCGTG | 0.0103 |
| CGAGCTCA | 0.144 |
| CCACAGTC | -0.3 |
| GCGGCCGA | 0.242 |
| CCGACTTC | -0.243 |
